# Test results as given in PubChem BioAssay (NCI).
# The panel holds about 83,000 compounds, 20% with a hit somewhere; the sample as a whole holds those more often.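 Negative percent growth values reflect cell death: -40 means 40% of the cells present at the start died, and -100 means all died.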 A number with no mark means an inactive call. Activity calls are given as the source filed them. How the source made its calls: active means growth percent below 10; inactive means the rest.
# Tested on: OVCAR-4 ovarian
# Assay: NCI-60 one-dose screen, 48 h (100 = growth as untreated, 0 = no growth, -100 = all killed)
# Conditions: 10 µM
row,SMILES,growth
1,COc1ccc(-c2nc(-c3nc4ccc(Cl)cc4[nH]3)c3ccccn23)cc1,-77% (active)
2,O=C(O)c1ccc(P(=O)(O)O)c([N+](=O)[O-])c1,104%
3,COc1ccc2c(c1)N(CCO)C1=C(C(=O)OC1)C2c1ccc(OC)c(OC)c1 (stereo not drawn),64.6%
4,CC(=O)O[C@]1(C)CC[C@H]2[C@H](CNCCc3ccc(Cl)cc3)C(=O)O[C@@H]2C2=C(C)C(=O)C[C@H]21,87.4%
5,COc1ccc(Cl)cc1-n1nnc(-c2nc3ccccc3[nH]2)c1N,-79.9% (active)
6,O=C1/C(=C\c2ccc(F)cc2)CN(C(=O)c2ccccc2)C/C1=C\c1ccc(F)cc1,27.3%
7,CCC(=O)N1C/C(=C/c2ccc(Cl)cc2)C(=O)/C(=C/c2ccc(Cl)cc2)C1,8.11% (active)
8,COc1cc(C2CC(c3ccc(Nc4ccnc5cc(Cl)ccc45)cc3)=NN2c2ccc(Cl)cc2)cc(OC)c1OC (stereo not drawn),69.7%
9,COc1cc(NC(=O)CCSc2nc3ccc(C)cc3c(=O)n2Cc2ccccc2)cc(OC)c1OC,-32.1% (active)
10,COc1cc(Nc2ncnc(Nc3ccc4c(n3)NC(=O)C(C)(C)O4)n2)cc(OC)c1OC,39.8%
11,C[C@@H]1C=C2C(=O)O[C@@H]3CC[C@H](C1)[C@]23O,76.5%
12,N#CCCN1C/C(=C/c2ccc(Cl)cc2)C(=O)/C(=C/c2ccc(Cl)cc2)C1,8.18% (active)
13,Cc1[nH]nc2c1C(c1cnn(C)c1)C(C#N)=C(N)O2 (stereo not drawn),101%
14,O=C(Nc1nc2ccc(F)cc2s1)c1cc(-c2ccc(F)cc2)n2nc(-c3ccccc3)cc2n1,17.9%
15,COc1ccc(-c2nc(-c3nc4cc(Cl)c(Cl)cc4[nH]3)c3ccccn23)cc1,-34.2% (active)
16,Cc1ccc(CC#N)cc1C,109%
17,O=C1/C(=C\c2ccc(Cl)cc2)CN(C(=S)Nc2ccccc2)C/C1=C\c1ccc(Cl)cc1,-26% (active)
18,C#Cc1ccc(-n2c(/C=C/c3ccc4ccccc4n3)nc3ncccc3c2=O)cc1,-62.4% (active)
19,N#CCCN1C/C(=C/c2ccccc2)C(=O)/C(=C/c2ccccc2)C1,40.5%
20,CCC(=O)N1C/C(=C/c2ccc(OC)cc2)C(=O)/C(=C/c2ccc(OC)cc2)C1,58.3%

row,SMILES,growth
1,Cc1ccc(C)c(C(O)(c2cc(C)ccc2C)C2(O)CCCCC2)c1,93%
2,O=C1/C(=C\c2ccc(F)cc2)CN(C(=O)c2ccc([N+](=O)[O-])cc2)C/C1=C\c1ccc(F)cc1,50.5%
3,CC(=O)OCc1cc(-c2nc3ccccc3[nH]c2=O)nn1-c1ccc(Cl)cc1,96.1%
4,O=C1/C(=C\c2ccc(Cl)cc2)CN(C(=O)c2ccccc2)C/C1=C\c1ccc(Cl)cc1,36%
5,CC(C)(C)c1cc(Br)cc(C(C)(C)C)c1O,112%
6,C#Cc1ccc(-n2c(/C=C/c3ccc(C(F)(F)F)cc3)nc3ncccc3c2=O)cc1,-42.6% (active)
7,CC/C(=C(/c1ccc(OCCN(C)C)cc1)c1ccc(OC(=O)CCCCC(=O)c2c(C)[nH]c(/C=C3\N=C(c4ccc[nH]4)C=C3OC)c2C)cc1)c1ccccc1,55%
8,CSc1nn(-c2ccccc2)c2ncnc(Oc3ccccc3)c12,86.9%
9,COc1cc(/C=C\c2cc(OC)c(OC)c(OC)c2)cc(NS(=O)(=O)c2ccc(Cl)cc2)c1OC,58.4%
10,COc1ccc(/C=C2/CN(CCC#N)C/C(=C\c3ccc(OC)cc3)C2=O)cc1,17.3%
11,c1ccc(CP(Cc2ccccc2)c2ccccc2)cc1,113%
12,COc1ccc(-c2nc(-c3nc4cc(Cl)c(F)cc4[nH]3)c3ccccn23)cc1,57.6%
13,Cc1nc2ccccc2c(N)c1-c1cc(C)c2c(C)nc3ccccc3c2n1,-64.1% (active)
14,CC1(C)CCC(=NNC(N)=S)CC1,112%
15,Nc1nc(Nc2ccccc2)n[nH]1,103%
16,CCOC(=O)N1C/C(=C/c2ccc(OC)cc2)C(=O)/C(=C/c2ccc(OC)cc2)C1,58%
17,CC(=O)n1c(-c2ccc(Cl)c(Cl)c2)cn(-c2ccc(Cl)cc2)c1=O,5.33% (active)
18,N=C(N)c1ccc(-c2ccc(-c3ccco3)o2)cc1,62.9%
19,COc1ccc(/C=C/C(C)=N/OCC(=O)O)cc1,106%

# Tested on: SK-OV-3 ovarian
# Assay: as above
# Conditions: 10 µM
row,SMILES,growth
1,COc1ccc(-c2nc(-c3nc4ccc(Cl)cc4[nH]3)c3ccccn23)cc1,-47.8% (active)
2,O=C(O)c1ccc(P(=O)(O)O)c([N+](=O)[O-])c1,107%
3,COc1ccc2c(c1)N(CCO)C1=C(C(=O)OC1)C2c1ccc(OC)c(OC)c1 (stereo not drawn),40.5%
4,CC(=O)O[C@]1(C)CC[C@H]2[C@H](CNCCc3ccc(Cl)cc3)C(=O)O[C@@H]2C2=C(C)C(=O)C[C@H]21,101%
5,COc1ccc(Cl)cc1-n1nnc(-c2nc3ccccc3[nH]2)c1N,62.6%
6,O=C1/C(=C\c2ccc(F)cc2)CN(C(=O)c2ccccc2)C/C1=C\c1ccc(F)cc1,74.6%
7,CCC(=O)N1C/C(=C/c2ccc(Cl)cc2)C(=O)/C(=C/c2ccc(Cl)cc2)C1,-34.8% (active)
8,COc1cc(C2CC(c3ccc(Nc4ccnc5cc(Cl)ccc45)cc3)=NN2c2ccc(Cl)cc2)cc(OC)c1OC (stereo not drawn),79.2%
9,COc1cc(NC(=O)CCSc2nc3ccc(C)cc3c(=O)n2Cc2ccccc2)cc(OC)c1OC,30.2%
10,COc1cc(Nc2ncnc(Nc3ccc4c(n3)NC(=O)C(C)(C)O4)n2)cc(OC)c1OC,-19.6% (active)
11,C[C@@H]1C=C2C(=O)O[C@@H]3CC[C@H](C1)[C@]23O,105%
12,N#CCCN1C/C(=C/c2ccc(Cl)cc2)C(=O)/C(=C/c2ccc(Cl)cc2)C1,-10.2% (active)
13,Cc1[nH]nc2c1C(c1cnn(C)c1)C(C#N)=C(N)O2 (stereo not drawn),103%
14,O=C(Nc1nc2ccc(F)cc2s1)c1cc(-c2ccc(F)cc2)n2nc(-c3ccccc3)cc2n1,86.4%
15,COc1ccc(-c2nc(-c3nc4cc(Cl)c(Cl)cc4[nH]3)c3ccccn23)cc1,-25.1% (active)
16,Cc1ccc(CC#N)cc1C,117%
17,O=C1/C(=C\c2ccc(Cl)cc2)CN(C(=S)Nc2ccccc2)C/C1=C\c1ccc(Cl)cc1,-42.3% (active)
18,C#Cc1ccc(-n2c(/C=C/c3ccc4ccccc4n3)nc3ncccc3c2=O)cc1,5.05% (active)
19,N#CCCN1C/C(=C/c2ccccc2)C(=O)/C(=C/c2ccccc2)C1,67.8%
20,CCC(=O)N1C/C(=C/c2ccc(OC)cc2)C(=O)/C(=C/c2ccc(OC)cc2)C1,40.8%

row,SMILES,growth
1,Cc1ccc(C)c(C(O)(c2cc(C)ccc2C)C2(O)CCCCC2)c1,90.9%
2,O=C1/C(=C\c2ccc(F)cc2)CN(C(=O)c2ccc([N+](=O)[O-])cc2)C/C1=C\c1ccc(F)cc1,50.8%
3,CC(=O)OCc1cc(-c2nc3ccccc3[nH]c2=O)nn1-c1ccc(Cl)cc1,100%
4,O=C1/C(=C\c2ccc(Cl)cc2)CN(C(=O)c2ccccc2)C/C1=C\c1ccc(Cl)cc1,59.3%
5,CC(C)(C)c1cc(Br)cc(C(C)(C)C)c1O,101%
6,C#Cc1ccc(-n2c(/C=C/c3ccc(C(F)(F)F)cc3)nc3ncccc3c2=O)cc1,54.1%
7,CC/C(=C(/c1ccc(OCCN(C)C)cc1)c1ccc(OC(=O)CCCCC(=O)c2c(C)[nH]c(/C=C3\N=C(c4ccc[nH]4)C=C3OC)c2C)cc1)c1ccccc1,81.4%
8,CSc1nn(-c2ccccc2)c2ncnc(Oc3ccccc3)c12,104%
9,COc1cc(/C=C\c2cc(OC)c(OC)c(OC)c2)cc(NS(=O)(=O)c2ccc(Cl)cc2)c1OC,28.2%
10,COc1ccc(/C=C2/CN(CCC#N)C/C(=C\c3ccc(OC)cc3)C2=O)cc1,13.4%
11,c1ccc(CP(Cc2ccccc2)c2ccccc2)cc1,100%
12,COc1ccc(-c2nc(-c3nc4cc(Cl)c(F)cc4[nH]3)c3ccccn23)cc1,105%
13,Cc1nc2ccccc2c(N)c1-c1cc(C)c2c(C)nc3ccccc3c2n1,96.7%
14,CC1(C)CCC(=NNC(N)=S)CC1,117%
15,Nc1nc(Nc2ccccc2)n[nH]1,104%
16,CCOC(=O)N1C/C(=C/c2ccc(OC)cc2)C(=O)/C(=C/c2ccc(OC)cc2)C1,26.9%
17,CC(=O)n1c(-c2ccc(Cl)c(Cl)c2)cn(-c2ccc(Cl)cc2)c1=O,19.1%
18,N=C(N)c1ccc(-c2ccc(-c3ccco3)o2)cc1,94.9%
19,COc1ccc(/C=C/C(C)=N/OCC(=O)O)cc1,101%
